Unmarked numbers belong to inactive results. No rule for the calls is given here.
target: PDL1, Q9NZQ7
Sequence (Q9NZQ7 whole entry): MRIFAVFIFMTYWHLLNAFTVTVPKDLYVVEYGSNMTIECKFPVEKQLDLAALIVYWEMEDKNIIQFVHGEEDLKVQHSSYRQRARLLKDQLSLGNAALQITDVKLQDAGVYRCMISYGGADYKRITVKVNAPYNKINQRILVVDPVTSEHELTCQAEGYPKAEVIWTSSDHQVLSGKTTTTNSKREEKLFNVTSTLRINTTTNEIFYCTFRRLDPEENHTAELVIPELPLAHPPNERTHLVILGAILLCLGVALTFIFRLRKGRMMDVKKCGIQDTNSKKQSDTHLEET

Binder	binding in a display sort
d8r1_design_ppi_1244_dldesign_0_cycle1_af2pred (protein) EEEAEKERERYEKAYYFAKAAIAAASSGLPAAVAAAKAFLQKAGEEIPEFLPAAKAATTAAEITAVATKVAAYAAAKIS	not found
d8r1_design_ppi_146_dldesign_0_cycle1_af2pred (protein) YAQKIREAAEKLKSPEKKATLNAFADIAAKLEAEAKKAAAKDPAEGAKKLTAAKNLAAGALKLAEAKKEEE	not found
d8r1_design_ppi_1493_dldesign_0_cycle0_af2pred (protein) EEEKKKLREEAIKLAKKAAEIAKKSENAKEVIEEIEKAIKYLEEGDYEKAAKELAKAGRLADPEARGYINRALLKVGEAK	not found
d8r1_design_ppi_1319_dldesign_0_cycle1_af2pred (protein) AAAEELKTLAAESIGLIDQAEKALKAGTDELNYLKLVAASARKLGPEIAKLVTAALKAAKAGDKETALKYLKEARKLAEKIAA	not found
d8r1_design_ppi_36_dldesign_0_cycle0_af2pred (protein) REEVRAKLEAAAAALREVDPVAGEGFRRLAELAFSGEVNGAWAALASLLEHYLPAAEAHDPELGAIVAEAREAALEEWERIQAE	not found
d8r1_design_ppi_479_dldesign_0_cycle0_af2pred (protein) EELAKEARELAKRGIEDPEKAPEAGRKIAELAAKAVAEGDSEAAAEAVAELTRLHKANPEAGREALILMAQKIAKVAREK	not found
d8r1_design_ppi_128_dldesign_0_cycle1_af2pred (protein) AQLEQIKAQAKKEIEEALEYAKKAKTDPSYLAKALGHLNKASQLAKQLPNAEEVKAEIDKAISAAIAGDYETVKKEAEEAIKLLEKD	not found
d8r1_design_ppi_1215_dldesign_0_cycle1_af2pred (protein) AEEVGRMALTAAEAGERIALEKVKDPATAAEGAALAKVAADALKAAAEKVPEVAERLNKAATELYKKVADAA	not found
d8r1_design_ppi_307_dldesign_0_cycle1_af2pred (protein) MMEEAEKIAEEAKKTADELLAQAKKGDPKPYVNQGFAELNKLLQEAAKLSPEAAEKVKEVLAEFRKQASKILDS	not found
d8r1_design_ppi_1379_dldesign_0_cycle1_af2pred (protein) SAAAGAAVAAAGIAAMRAGAAADGLAGARAAAREAARAAMALFRKDPDAGAAALAALDAAWAAISAALAA	not found
d8r1_design_ppi_93_dldesign_0_cycle1_af2pred (protein) ENKSIAQGLLKAMKAAYEQAKKSGKAAQLKATAEAAKAAAKKAKELGDEETAKELEKLAKEAKELAEKAAAAAA	not found
d8r1_design_ppi_640_dldesign_0_cycle0_af2pred (protein) SEEEEKKAEYLKKAGAAASRAGKVAAANAGNPEIQALAKKAAKALNEAFASNVEEAKKKAEEVEKLAAEAEALAA	not found
d8r1_design_ppi_479_dldesign_0_cycle1_af2pred (protein) AELAKEAKELAEKGIADPSKAPEAAREIAELFAEAVKKGDNEAAAEAHAELSRIYAANPEAGREGHILAAQLMSKYAVES	not found
d8r1_design_ppi_1305_dldesign_0_cycle0_af2pred (protein) ARAEELAEALLAKAKELSKLPMGEAAKAAAAEARALAEQDPETALAAAELAYKRASEDPSVSSKVRALLGAALGAATQQLAAQKAAA	not found
d8r1_design_ppi_997_dldesign_0_cycle1_af2pred (protein) ALSDAQSFVKAAKAAAEKAKELAKKDPEVAAKAVETAKKLAEAAVKASPEAKPQAEEAKKLAEEAKKVVEEAKKKAA	not found
d8r1_design_ppi_855_dldesign_0_cycle1_af2pred (protein) GTGKNLIKVLETSAEKTAALAAELAPDPAAATALADAFEASAKGFAAIAKELGTEAEVKPAAEKAIKKVRDALDKALAAAAA	not found
d8r1_design_ppi_684_dldesign_0_cycle1_af2pred (protein) AAAEEAEEKKYAMAKAAGAAASEIAKIDPALGRKVAIAAGEALSVDLETSYKILTDTLTEVAETGSPEAAAEAQKALDAVEAAYKA	not found
d8r1_design_ppi_638_dldesign_0_cycle1_af2pred (protein) GDARALRRAADNLARRALEELAAQTATAARAAEVAALLEAGRTEGAAKLAEAAALAAADPLLARAGAYLAAAADFLALAEREE	not found
d8r1_design_ppi_156_dldesign_0_cycle0_af2pred (protein) MEEEREREEERRREARRMAQALENAAEAVAARAAAASPAEQPALARAAESLAAAAKVLQKEDPELGAAVEKRAEAILAEIRAR	not found

Binder	binding in a display sort
d8r1_design_ppi_1471_dldesign_0_cycle0_af2pred (protein) MDDSFGKNVIIDAEREIKRFEEAAKKAEEEDKEVAKEIKKIAEEIKKEAEKIKKGEGKLEHSKKALEAMSKGARLVAEFKAK	not found
d8r1_design_ppi_573_dldesign_0_cycle1_af2pred (protein) SAEQAALEAKAKEAALKAWEAAKQYKKTGYQEFKDAAKEYAYAAIAYFRGDTAAGKKYRDAADKLWAKAQAIAAA	binds (active)
d8r1_design_ppi_623_dldesign_0_cycle1_af2pred (protein) AAAAAAADAAAAALLDAAAAAAKAAVELTPEEAAAVLGAIAAAAATALALAKDPAAKAKLLATASEVANTAAQNLSQAVRREEE	not found
d8r1_design_ppi_1130_dldesign_0_cycle1_af2pred (protein) SMEEAEKAAKEIIELAKKAAEDPSYIDELAALAAKYIGSPEAKEALAEAIKILSKKSPELAKQFLAKYSAALAALRAAA	not found
d8r1_design_ppi_423_dldesign_0_cycle1_af2pred (protein) DESDKNMELLTKAGAATSELVAKARADAKAAAAEGPEAVKAVAEEHSAKIKEVAEKLGKESSKSASFKGLIETATKTIKAYADAVVA	not found
d8r1_design_ppi_1104_dldesign_0_cycle1_af2pred (protein) DDLLKQAQATLKQAAALAATVSLAAASDFNAAMFLMRNPKNIPQAIKYAQQGAALAAASAKAPQIKALADEAVKLMKALAKAAAA	not found
d8r1_design_ppi_1130_dldesign_0_cycle0_af2pred (protein) SAEEAEKAAKELIELAKKAAEDPSYIPEAAALAAKHIGTPEARTALAEAIKILMQKSPELAKQFLAAFSAALAALRAAA	not found
d8r1_design_ppi_353_dldesign_0_cycle1_af2pred (protein) TAAAKAAADAALANLQAFLDVVVAADPQNIARVEKAAQIAISGGKVLAAQHPEVADYAAGAATAAAQAAVDRAKALAAA	not found
d8r1_design_ppi_502_dldesign_0_cycle1_af2pred (protein) SLEELVAKAEKYLKEAAKLSPASLAPSVANALAGITEAAKVSPKAAYNLAKSFLDYVKKNGTAEAAKEAEKALEELEKAAK	not found
d8r1_design_ppi_679_dldesign_0_cycle0_af2pred (protein) AAAAARAAIVDETIARIRAELASRPSLAAFAESVLRRGLALGNEAEAARNVAAMLEAAGATAAAAVAREAAARIEAL	not found
d8r1_design_ppi_987_dldesign_0_cycle0_af2pred (protein) QAVLDKANELLAKAMKLFGKLSPENYAAALAAADAAIAAAKELQKEDPELGAALLASAEALKAAIKAKAA	not found
d8r1_design_ppi_246_dldesign_0_cycle1_af2pred (protein) ADPEAAARARAAAAVAGATELLKANPANTPAFAAANAEALADSPAAPEAKAAMAKIAAEAEKAAAARKAAEEAAK	not found
d8r1_design_ppi_307_dldesign_0_cycle0_af2pred (protein) EEARAEALAAEAAATAAALLAAARATDPRADIAAGAAALTAAAREAAALSPAAAAKVRAVIATFMAEALKLMDS	not found
d8r1_design_ppi_1260_dldesign_0_cycle1_af2pred (protein) MTAEEALAEMEKLTKEMKEVSPLAGNAMEAHLNKAKELVAAVAAEDPEKAAEVAAKSYEQAKALYKAMKEMIEEEKKEKELA	not found
d8r1_design_ppi_636_dldesign_0_cycle0_af2pred (protein) DYMDALAAMLKAAAEARALAAAGGDAAAIEAALAKAKELGEEAGKLKGESAKGFAEKVIANVEATIAAAKAARAA	not found
d8r1_design_ppi_429_dldesign_0_cycle1_af2pred (protein) AAAALAAAAAEGAIELAEYQVEIGNLEAARAFVEGALRAAARADPATAAELRARARAVLEEAERRHKERLEA	not found
d8r1_design_ppi_1240_dldesign_0_cycle1_af2pred (protein) DDATLKQAAALIAEGQAAAAQATTDPAYAAKAKEAYKKAGEVYPESSEFFNIAGEKTAQAALDKYKAAQAAAAAAAA	not found
d8r1_design_ppi_877_dldesign_0_cycle1_af2pred (protein) ALAAEAAAAIAKARELLKEIKETGKESKSESVRRFAEGVARKVQALIDQAEAAAADPATALALAKAALKLAEEGLAAVKTLKKAYEE	not found
d8r1_design_ppi_408_dldesign_0_cycle1_af2pred (protein) ASAEAKKKALELIKKAVALTSQGLAKGDKALVKKGLEYAKKAKEEAAKSADAATLLKAVDNVEAMAKTVLDAL	not found

— paper PMC13494018
